From PubChem BioAssay (NCI) come the findings set out here.

Molecules are shown by their SMILES. Compounds without any hit were thinned out: in the full panel of roughly 83,000, 20% have a hit.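 48-hour exposure, single concentration, 96-well plates; percent growth endpoint where 0 means no net growth. Active: below 10.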 Values without a mark were called inactive. The source made the active and inactive calls.

Assay in all cases: NCI-60 one-dose screen, 48 h (100 = growth as untreated, 0 = no growth, -100 = all killed)
Common to all, as to settings: 10 µM unless noted

Test [1] concerns HCT-15 colon.
Test [2] deals with HT29 colon.
Test [3] deals with SNB-75 CNS.
Test [4] deals with SNB-19 CNS.
In test [5] the test system is U251 CNS.
For test [6], the system named is PC-3 prostate.
Test [7] deals with SK-MEL-5 melanoma.
The test system of test [8] is UACC-62 melanoma.
Test [9] deals with LOX IMVI melanoma.
Test [10] has as its system SK-MEL-28 melanoma.
Test [11] relates to SK-MEL-2 melanoma.
In test [12] the test system is EKVX NSCLC.
The test system of test [13] is SN12C renal.
Test [14] has as its system UO-31 renal.
The subject of test [15] is TK-10 renal.
Test [16] concerns ACHN renal.
Test [17] deals with CAKI-1 renal.
Test [18] relates to A498 renal.
Test [19] deals with CCRF-CEM leukemia.
Test [20] has as its system MOLT-4 leukemia.

`NC(=O)CSSCC(N)=O`: the growth in [1] is 102%; in test [2] it was 105%; in test [3] it was 95.2%; in test [4] it was 101%; in [5], 93.4%; in test [6], 92.1%. The growth in test [7] is 98.4%; in test [8], 95.8%; in test [9], 100%; in [10], 109%; in test [11] it was 107%; in test [12], 86.7%. The growth in test [13] is 108%; in test [14] it was 93%; in test [15], 110%; in test [16], 100%; in [17], 99%; in test [18] it was 127%. For the same compound, the values for the growth in [19] and in test [20] were 88.3% and 76.8%, respectively.
On to `Cc1c2cc[nH]c(=O)c2c(C)c2c1[nH]c1cc(OCCN3CCN(C)CC3)ccc12`, for which the growth in test [1] was 10.1%; in [2], -7.17% (active); in [3] it was 7.53% (active); in test [4], 12.9%; in test [5], 17%; in [6] it was 7.38% (active). Further, the growth in [7] was 11.9%; in test [8], 5.81% (active); in test [9], -62.3% (active); in test [10] it was 5.74% (active); in test [11], -13.1% (active); in [12] it was -2.81% (active). Besides, the growth in test [13] was 21%; in [14] it was 2.27% (active); in [15], 27.5%; in [16], -17.5% (active); in [17] it was 43.7%; in [18], -29.1% (active). Moreover, in test [19], the growth is 13.9%.
For the compound `COc1ccc(CCn2cncc2-c2c[nH]c3ccccc23)cc1`, the growth was 93.1% in test [1]; 82.9% in test [2]; 44.4% in [3]; 91.4% in test [4]; 95.7% in test [5]; 80.7% in [6]. For the same compound, the growth in test [7] is 88.2%; in [8], 81.6%; in [9] it was 88.3%; in test [10] it was 101%; in test [11], 88.6%; in test [12], 71.4%. Moreover, the growth was 80.8% in test [13]; 50.7% in test [14]; 141% in test [15]; 87% in test [16]; 68.7% in [17]; 69.5% in test [18]. The results for the growth in [19] and in test [20] were 101% and 93.1%, respectively.
Regarding `Cc1cc2c(c(C)c1Cl)C(=O)/C(=C/c1ccc(O)c(O)c1)O2`, the growth in test [1] was 106%; in [2], 106%; in [3] it was 99%; in [4], 99.2%; in [5] it was 85.4%; in [6] it was 100%. For the same compound, the growth in [7] is 100%; in [8], 88.8%; in [9], 93.7%; in test [10] it was 105%; in test [11], 104%; in test [12], 98.7%. The growth in test [13] was 92.1%; in test [14], 72.2%; in test [15], 119%; in test [16], 92.7%; in [17], 90.6%; in test [18] it was 106%. Moreover, the figures for the growth in test [19] and in [20] were 101% and 108%, respectively.
For `c1ccc(Cn2cnc3ccc(-c4nc(-c5ccc6c(c5)ncn6C5CCCCC5)cn5ccnc45)cc32)cc1`, the growth in test [1] was -9.03% (active); in test [2], -48.7% (active); in test [3] it was -67.4% (active); in [4], 19.6%; in test [5] it was -22.8% (active); in test [6] it was -39.5% (active). Also, the growth is -84% (active) in test [7]; -31.2% (active) in test [8]; -87% (active) in [9]; 0.441% (active) in [10]; -36.7% (active) in test [11]; -12.3% (active) in test [12]. The growth in [13] was -35.4% (active); in test [14], -51.4% (active); in test [15], 5.2% (active); in test [16], 19.9%; in test [17], 43.3%; in test [18], -71.8% (active). Further, the growth in test [19] is 5.6% (active); in [20], 4.39% (active).
In the case of `CN1C(N2CCN(S(=O)(=O)c3ccccc3)CC2)=NS(=O)(=O)c2ccccc21`, the growth in test [1] is 113%; in [2], 104%; in test [3] it was 53.4%; in test [4] it was 104%; in test [5] it was 99.7%; in [6], 98.9%. Moreover, the growth in test [7] is 104%; in test [8] it was 94.4%; in test [9], 96%; in test [10], 103%; in test [11] it was 56.7%; in [12] it was 111%. Moreover, the growth is 90.7% in [13]; 72.4% in [14]; 114% in [15]; 106% in [16]; 104% in test [17]; 155% in test [18]. The growth is 118% in test [19] and 178% in test [20].
For the compound `Cc1ccc(C(=O)/C(=C\c2ccc([N+](=O)[O-])cc2)S(=O)Cc2ccc(F)cc2)cc1` (stereo not drawn), the growth in test [1] was 7.72% (active); in test [2], -49.1% (active); in test [3], 57.1%; in test [4] it was 41.2%; in [5], -7.84% (active); in test [6], -0.882% (active). Besides, the growth in [7] is 64.6%; in test [8], -34.5% (active); in test [9], -39% (active); in test [10], 17.3%; in [11] it was 62.3%; in [12], 58.5%. Besides, the growth was -52.1% (active) in test [13]; -46.1% (active) in [14]; 17.6% in test [15]; -1.53% (active) in [16]; 30.3% in [17]; 68.7% in test [18]. The growth in test [19] was 3.64% (active); in [20], 1.47% (active).
For the compound `Cc1cc(Cl)nc(N(CCNc2ccnc3cc(Cl)ccc23)Cc2ccccn2)n1`, the growth in [1] was 48.7%; in test [2], 24.7%; in [3] it was 78.6%; in test [4], 62.5%; in test [5] it was 26.8%; in test [6], 56.9%. The growth in test [7] is 41.3%; in test [8], 66.3%; in [9], 58.4%; in test [10], 62.1%; in [11], 69.5%; in test [12], 61.4%. The growth was 52.6% in test [13]; 43.2% in test [14]; 63.3% in [15]; 44.9% in test [16]; 56.1% in test [17]; 85.8% in [18]. For the same compound, the growth in test [19] was 7.95% (active).
